# Laboratory results taken from PubChem BioAssay (Tox21).
# Records with an inconclusive call do not appear. Where a call stands in place of a potency, no number is given. Unmarked numbers belong to inactive results. Activity calls are given as the source filed them. Unless noted, the call rests on the fitted dose curve.
# Assay: qHTS assay to identify small molecule agonists of the hypoxia (HIF-1) signaling pathway (AID 1224846; active means well fitted activation curve with a large enough effect in the signal ratio in the repeat runs, not every such curve was filed as active; the % refers to the signal ratio)
# Conditions: HRE-bla ME-180 cells, beta-lactamase ratio, 17 h; series mostly up to 76.8 µM
# How it was run: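 Measured by blue/green FRET after loading CCF4-AM: beta-lactamase expressed from a hypoxia response element in ME-180 cells. Test agents were delivered in DMSO and left 17 hrs; cells had been plated 5 hrs earlier in low-serum (0.5% dialyzed FBS) medium.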
row,SMILES,Potency
1,CNc1ccc([N+](=O)[O-])cc1,inactive
2,C/C=C/C=C/COC(=O)C(C)C,inactive
3,COc1c(C)c2c(c(O)c1C/C=C(\C)CCC(=O)OCCN1CCOCC1)C(=O)OC2,inactive
4,Sc1nc2ccccc2s1,inactive
5,CN1CCN(Cc2cc(-c3ccc4[nH]c(=O)oc4c3)co2)[C@@H](c2ccc(F)cc2)C1,inactive
6,Nc1cc(Cl)c(O)c(Cl)c1,inactive
7,CC[N+](CC)(CC)CCOc1ccc(/C=C/c2ccccc2)cc1,inactive
8,C=CCCC(=O)/C=C/C1C(C)=CCCC1(C)C (stereo unspecified),inactive
9,CN(C)[C@@H](CCOc1cccc2ccccc12)c1ccccc1,inactive
10,COC(=O)Nc1nc2ccc(C(=O)c3ccccc3)cc2[nH]1,inactive
11,Cc1ccc(O)c(O)c1,inactive

# Assay: qHTS assay to identify small molecule agonists of H2AX - cell viability counter screen (AID 1224847); further: top concentration of the series differs between compounds; nearly all actives have a fitted effect of over 30% in size
# Conditions: CHO-K1 viability, CellTiter-Glo luminescence, 3 h; series mostly up to 154 µM
# How it was run: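 Compounds tested at 15 concentrations were incubated 3 hr at 37C with wild-type CHO-K1 cells; cellular ATP-based luminescence (CellTiter-Glo) indicated viability.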
SMILES,Potency,"activity change, negative = cytotoxicity"
CN1CCN2c3ccccc3Cc3ccccc3C2C1 (stereo unspecified),inactive,
CCCCCC/C=C\CCCCCCCC(=O)O,inactive,
COc1cc2nc(N3CCN(C(=O)c4ccco4)CC3)nc(N)c2cc1OC,,-2.17% [at 31.6 µM]
CNc1ccc([N+](=O)[O-])cc1,inactive,
Clc1ccnc(Cl)n1,inactive,
CC1(C)CCC[C@]2(C)[C@H]3CCO[C@]3(C)CC[C@@H]12,inactive,
O=C(O)O,,-9.67% [at 14 µM]
Cc1cc(C)c(/C=C2\C(=O)Nc3ccccc32)[nH]1,inactive,
CCC(C)n1ncn(-c2ccc(N3CCN(c4ccc(OC[C@H]5CO[C@](Cn6cncn6)(c6ccc(Cl)cc6Cl)O5)cc4)CC3)cc2)c1=O (stereo partly specified),inactive,
CCCc1ccc(OCC(=O)N2CCN(C(=O)COc3ccc(CCC)cc3OC)CC2)c(OC)c1,inactive,
